High-throughput results as filed in PubChem BioAssay.
A selection: hits, their analogues and other compounds. The true share with any hit is near 3%.
BH1578 lux ind: induces V. cholerae light production without autoinducers. activation, % at 18.7 µM. 0.16% of 350,000 active. V. cholerae BH1578 lux reporter, luminescence, 6 h; in the data active means activation mostly above about 9.7%, no sharp cut-off
Mtb FBA inh: Mtb fructose-bisphosphate aldolase inhibition; purified M. tuberculosis FBA, fluorescence read-out; inhibition, % at 1 µM; 2.3% of 360,000 active; P9WQA3;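 further: 0% = vehicle and 100% = reference inhibitor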
Target sequence (P9WQA3 whole entry, looked up): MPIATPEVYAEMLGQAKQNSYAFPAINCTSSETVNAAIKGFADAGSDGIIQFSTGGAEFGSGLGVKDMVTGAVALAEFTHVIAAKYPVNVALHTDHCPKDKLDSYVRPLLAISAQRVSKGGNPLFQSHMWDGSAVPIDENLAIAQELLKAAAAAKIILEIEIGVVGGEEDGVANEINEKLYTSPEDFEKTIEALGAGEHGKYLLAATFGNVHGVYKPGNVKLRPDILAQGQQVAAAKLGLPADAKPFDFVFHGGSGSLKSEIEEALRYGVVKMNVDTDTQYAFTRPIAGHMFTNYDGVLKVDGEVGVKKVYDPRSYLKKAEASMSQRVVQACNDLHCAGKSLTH
Mtb BioA inh: BioA (M. tuberculosis) enzyme inhibition; purified M. tuberculosis BioA enzyme, plate reader; inhibition, % at 9.99 µM; 0.096% of 360,000 active; AID 602481; in the data active means inhibition above about 40%
GDH-TPI counter-1: inhibits GDH-TPI coupling enzymes, artifact for Mtb FBA screen; GDH-TPI coupled enzyme counterscreen, NADH absorbance; inhibition, % at 4.8 µM; 1.2% of 360,000 active; AID 588335; in the data active means inhibition above about 30%;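 further: 0% = DMSO wells and 100% = wells lacking the enzyme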
Mtb FBA confirm: confirmation of M. tuberculosis fructose-bisphosphate aldolase inhibitors; inhibition, % at 1 µM; shares compounds with Mtb FBA inh; purified M. tuberculosis FBA, fluorescence read-out; 78% of 5,600 active;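 further: 0% = vehicle wells and 100% = reference inhibitor wells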
GDH-TPI counter-2: inhibits GDH-TPI coupling enzymes, flagging Mtb FBA hits. shares compounds with Mtb FBA inh. GDH-TPI coupled enzyme counterscreen, fluorescence. inhibition, % at 1 µM. 81% of 5,600 active. AID 652141; in the data active means inhibition above about 10%
* = called active by the depositor. Unless noted, no stated cut-off is given here; in the data, active means inhibition above about 27%; inactive means the rest.

What do the screens show for `CCN1CCN(CCCNC(=O)c2ccc3c(c2)N(Cc2ccc(C)cc2)CCS3)CC1`?
BH1578 lux ind: -1; Mtb FBA inh: 76*; Mtb BioA inh: 1; GDH-TPI counter-1: 9; Mtb FBA confirm: 131*; GDH-TPI counter-2: 102*

Results for CN1C(=O)c2ccc(NC(=O)CCS(=O)(=O)c3ccccc3)cc2C1=O ?
BH1578 lux ind: inactive; Mtb FBA inh: 35*; GDH-TPI counter-1: 4; Mtb FBA confirm: 83*; GDH-TPI counter-2: 61*

How did Cc1nn(-c2ccccc2)c2sc(C(=O)O)cc12 do in these assays?
BH1578 lux ind: 0; Mtb FBA inh: 0; Mtb BioA inh: -1; GDH-TPI counter-1: 5

What do the screens show for `O=C(O)c1ccc2nc(-c3ccccc3)c(-c3ccccc3)nc2c1`?
BH1578 lux ind: inactive; Mtb FBA inh: 30*; GDH-TPI counter-1: 12; Mtb FBA confirm: 59*; GDH-TPI counter-2: 34*

Results for [O-][n+]1c2ccccc2cc2ccccc21 ?
BH1578 lux ind: -1; Mtb FBA inh: 73*; Mtb BioA inh: -2; GDH-TPI counter-1: -16; Mtb FBA confirm: active; GDH-TPI counter-2: active

What do the screens show for `Cc1c2ccccc2nc2ccccc12`?
BH1578 lux ind: -1; Mtb FBA inh: 64*; GDH-TPI counter-1: 17; Mtb FBA confirm: 199*; GDH-TPI counter-2: 123*

What do the screens show for `CSc1nc(NCc2ccccc2)c2c3c(sc2n1)CN(C)CC3`?
BH1578 lux ind: 2; Mtb FBA inh: 72*; Mtb BioA inh: 5; GDH-TPI counter-1: 5; Mtb FBA confirm: 140*; GDH-TPI counter-2: 84*

How did CCn1c(=O)c2cc(C(=O)N(C)CC(OC)OC)sc2c2ccccc21 do in these assays?
BH1578 lux ind: 0; Mtb FBA inh: 35*; Mtb BioA inh: 0; GDH-TPI counter-1: 21; Mtb FBA confirm: active; GDH-TPI counter-2: active

How did O=c1[nH]c(=O)n(Cc2ccccc2)c2nc(-c3ccc(C(F)(F)F)cc3)n(CCO)c12 do in these assays?
BH1578 lux ind: -7; Mtb FBA inh: 69*; Mtb BioA inh: -1; GDH-TPI counter-1: 6; Mtb FBA confirm: 134*; GDH-TPI counter-2: 115*

What do the screens show for `COc1cc(/C=N/NC(=O)c2cccs2)ccc1O`?
BH1578 lux ind: 0; Mtb FBA inh: 1; Mtb BioA inh: -2; GDH-TPI counter-1: 14

How did COCC(=O)N(C)C[C@@H]1Oc2ncc(C#C[C@@H](C)O)cc2C(=O)N([C@H](C)CO)C[C@@H]1C do in these assays?
Mtb BioA inh: 0

Results for Cc1ccc(S(=O)(=O)c2cc3c(=O)n4ccccc4nc3n(CC3CCCO3)c2=N)cc1C (centres undefined) ?
BH1578 lux ind: 0; Mtb FBA inh: 37*; Mtb BioA inh: -3; GDH-TPI counter-1: 12; Mtb FBA confirm: 92*; GDH-TPI counter-2: 63*

How did Cc1cc(NC(=O)c2cc(-c3ccc(C)s3)nc3ccccc23)no1 do in these assays?
BH1578 lux ind: 0; Mtb FBA inh: 29*; Mtb BioA inh: -2; GDH-TPI counter-1: 11; Mtb FBA confirm: active; GDH-TPI counter-2: 180*

What do the screens show for `CC(=O)N(C)C[C@@H]1Oc2cc(C#Cc3ccccn3)ccc2S(=O)(=O)N([C@@H](C)CO)C[C@H]1C`?
Mtb BioA inh: 0

Results for CO[C@@H]1CN(C)C(=O)c2ccc(NC(=O)C3CC3)cc2OC[C@@H](C)N(CCc2ccccc2)C[C@@H]1C ?
Mtb BioA inh: 6

What do the screens show for `COc1ccc(NC(=O)Nc2ccc3c(c2)CC(=O)N([C@H](C)CO)C[C@@H](C)[C@H](CN(C)Cc2ccc(C(=O)O)cc2)O3)cc1`?
Mtb BioA inh: 2

Results for Cc1ccc(S(=O)(=O)N(C)C[C@@H]2Oc3ncc(C#Cc4ccc(C(F)(F)F)cc4)cc3C(=O)N([C@H](C)CO)C[C@@H]2C)cc1 ?
Mtb BioA inh: -6

Results for O=C(Nc1ccc2c(c1)C(=O)NC2=O)c1ccccc1Cl ?
BH1578 lux ind: 0; Mtb FBA inh: 30*; Mtb BioA inh: 2; GDH-TPI counter-1: 12; Mtb FBA confirm: 7; GDH-TPI counter-2: -2

How did c1ccc(C2CC(c3cccs3)=NN2c2ccccc2)cc1 (centres undefined) do in these assays?
BH1578 lux ind: inactive; Mtb FBA inh: 87*; Mtb BioA inh: -1; GDH-TPI counter-1: 7; Mtb FBA confirm: 171*; GDH-TPI counter-2: 119*

How did CC(Oc1ccc(Cl)cc1)c1ccc(C#N)c(=O)[nH]1 (centres undefined) do in these assays?
BH1578 lux ind: inactive; Mtb FBA inh: 34*; GDH-TPI counter-1: 22; Mtb FBA confirm: 123*; GDH-TPI counter-2: 97*

Results for C[C@@H]1CCCCO[C@H](CN(C)C(=O)C2CCCCC2)[C@H](C)CN([C@@H](C)CO)C(=O)c2cc(NC(=O)Nc3ccc(C(F)(F)F)cc3)ccc2O1 ?
Mtb BioA inh: 4

What do the screens show for `CCOc1ccc(N(CC(=O)Nc2c(C)cccc2C)S(=O)(=O)c2c(C)[nH]c(=O)[nH]c2=O)cc1`?
BH1578 lux ind: inactive; Mtb FBA inh: 91*; Mtb BioA inh: -1; GDH-TPI counter-1: 17; Mtb FBA confirm: 85*; GDH-TPI counter-2: 53*

What do the screens show for `O=C(c1cc2ccccc2cc1O)N1CCCC1`?
BH1578 lux ind: -1; Mtb FBA inh: -1; Mtb BioA inh: 0; GDH-TPI counter-1: -7

How did Cc1ccc(-n2c(O)c(/C=N/NC(=O)C3COc4ccccc4O3)c3ccccc3c2=O)cc1 (centres undefined) do in these assays?
BH1578 lux ind: 0; Mtb FBA inh: 15; Mtb BioA inh: 6; GDH-TPI counter-1: 5

What do the screens show for `O=C1NC(c2cccc3ccccc23)Nc2ccccc21` (centres undefined)?
BH1578 lux ind: inactive; Mtb FBA inh: 29*; GDH-TPI counter-1: 16; Mtb FBA confirm: 37*; GDH-TPI counter-2: 32*

Results for COC(=O)c1sc2cnccc2c1N ?
BH1578 lux ind: inactive; Mtb FBA inh: 110*; Mtb BioA inh: 1; GDH-TPI counter-1: 14; Mtb FBA confirm: 91*; GDH-TPI counter-2: 85*

What do the screens show for `COc1ccc(-c2nc(C#N)c(N3CCN(c4ccccc4)CC3)o2)cc1`?
BH1578 lux ind: 0; Mtb FBA inh: 1; Mtb BioA inh: -1; GDH-TPI counter-1: -2

What do the screens show for `C[C@@H]1CN([C@@H](C)CO)S(=O)(=O)c2ccc(C3=CCCCC3)cc2O[C@@H]1CN(C)S(=O)(=O)c1ccc(F)cc1`?
Mtb BioA inh: 1

Results for O=C1Cn2c(nc3ccccc32)-c2ccccc2N1 ?
BH1578 lux ind: 0; Mtb FBA inh: 4; Mtb BioA inh: 0; GDH-TPI counter-1: 7

How did COc1ccccc1-c1nc(C#N)c(N2CCc3ccccc3C2)o1 do in these assays?
BH1578 lux ind: inactive; Mtb FBA inh: 106*; Mtb BioA inh: -1; GDH-TPI counter-1: 14; Mtb FBA confirm: -5; GDH-TPI counter-2: -5

What do the screens show for `O=C1c2ccccc2NC(c2ccc(-c3cccs3)o2)N1O` (centres undefined)?
BH1578 lux ind: inactive; Mtb FBA inh: 97*; Mtb BioA inh: 0; GDH-TPI counter-1: 15; Mtb FBA confirm: 79*; GDH-TPI counter-2: 73*
